# Test results: PubChem BioAssay (NCI)
# About 79,000 compounds went through this panel and 15% of them were active in at least one assay; those are over-represented in the sample as a whole. A number with no mark means an inactive call. Calls of active or inactive are those of the source. Rule as the data show it: active = growth inhibition above about 70%; inactive = the rest.
# Experiments:
# [1] = NCI Yeast Anticancer Drug Screen. Data for the rad52 strain (AID 147);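 also: 0% = growth of vehicle-treated control cultures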; conditions: S. cerevisiae rad52 mutant growth inhibition, hits give high values
# Outline: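 DNA repair-defective yeast; compound exposure; growth scored against vehicle controls.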
# [2] = NCI Yeast Anticancer Drug Screen. Data for the wt1 strain (AID 149);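 also: 0% = growth of vehicle-treated wt1 cultures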; conditions: S. cerevisiae wt1 strain (SPY 50644) growth inhibition, hits give high values
# Outline: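 Yeast wt1 strain exposed to compounds; growth inhibition measured relative to vehicle-treated controls.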
# [3] = NCI Yeast Anticancer Drug Screen. Data for the rad50EPP+ strain (AID 151);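 also: 0% = growth of vehicle-treated control cultures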; conditions: S. cerevisiae rad50 mutant strain, hits give high values
# Outline: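 rad50EPP+ yeast treated with test compounds. Readout: growth vs vehicle control.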
# [4] = NCI Yeast Anticancer Drug Screen. Data for the mgt1 strain (AID 153); conditions: S. cerevisiae mgt1 mutant growth inhibition, hits give high values
# Outline: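 Growth inhibition relative to vehicle controls was scored for the mgt1 yeast strain after compound exposure.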
# [5] = NCI Yeast Anticancer Drug Screen. Data for the rad50 strain (AID 155);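 also: 0% = growth of vehicle-only cultures of the same strain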; conditions: S. cerevisiae rad50 strain growth inhibition, hits give high values
# Outline: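 Yeast carrying a defined DNA repair defect were exposed to test compounds, and growth was compared with vehicle-treated controls to give percent inhibition.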
# [6] = NCI Yeast Anticancer Drug Screen. Data for the mec2-1 strain (AID 157); conditions: S. cerevisiae mec2-1 strain, hits give high values
# Outline: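 Growth inhibition is read against vehicle-treated controls after compound exposure of the mec2-1 yeast strain, which is defective in DNA damage repair or cell cycle control.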
# [7] = NCI Yeast Anticancer Drug Screen. Data for the rad14 strain (AID 159);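 also: 0% = growth of vehicle-treated control cultures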; conditions: S. cerevisiae rad14 strain growth inhibition, hits give high values
# Outline: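 Yeast cells carrying a defined DNA-repair defect were exposed to compounds, and growth inhibition was calculated relative to vehicle-treated control cultures.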
# [8] = NCI Yeast Anticancer Drug Screen. Data for the sgs1 mgt1 strain (AID 161);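 also: 0% = growth of cultures given vehicle only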; conditions: S. cerevisiae sgs1 mgt1 strain, hits give high values
# Outline: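 Growth of a repair-deficient yeast mutant was monitored after compound treatment and expressed as inhibition relative to vehicle-treated cultures.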
# [9] = NCI Yeast Anticancer Drug Screen. Data for the CLN2oe strain (AID 163);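 also: 0% = growth of vehicle-only control cultures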; conditions: S. cerevisiae CLN2oe strain, hits give high values
# Outline: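 Compound-treated yeast; growth vs vehicle ctrl = % inhibition. Genetically altered strain (cell-cycle control).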
# [10] = NCI Yeast Anticancer Drug Screen. Data for the cln2 rad14 strain (AID 165);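 also: 0% = growth equal to vehicle treated cultures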; conditions: S. cerevisiae cln2 rad14 strain, hits give high values
# Outline: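 Growth inhibition, relative to vehicle-treated controls, is the read-out. The test organism is a yeast strain with defined genetic alterations, cln2 rad14.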
# [11] = NCI Yeast Anticancer Drug Screen. Data for the bub3 strain (AID 167); conditions: S. cerevisiae bub3 mutant strain, hits give high values
# Outline: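 Compounds were applied to a genetically altered yeast strain carrying a cell-cycle control defect. Growth inhibition was scored against vehicle-treated controls.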
# [12] = NCI Yeast Anticancer Drug Screen. Data for the wt2 strain (AID 169);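 also: 0% = growth of vehicle-treated yeast cultures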; conditions: S. cerevisiae wt2 strain growth inhibition, hits give high values
# Outline: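 Compound exposure of yeast; growth compared with vehicle controls; inhibition reported.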
# [13] = NCI Yeast Anticancer Drug Screen. Data for the mlh1 strain (AID 171);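 also: 0% = growth of vehicle-treated control cultures of the same strain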; conditions: S. cerevisiae mlh1 strain growth inhibition, hits give high values
# Outline: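 Compounds are applied to a genetically altered yeast strain, and its growth is compared with that of vehicle-treated cultures to give percent inhibition.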
# [14] = NCI Yeast Anticancer Drug Screen. Data for the sgs1 strain (AID 173);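 also: 0% = growth of vehicle-only control cultures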; conditions: S. cerevisiae sgs1 mutant, hits give high values
# Outline: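 Compounds applied to genetically altered yeast; growth compared with vehicle-treated cultures to give % inhibition.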
# [15] = NCI Yeast Anticancer Drug Screen. Data for the mlh1 rad18 strain (AID 175); conditions: S. cerevisiae mlh1 rad18 strain growth inhibition, hits give high values
# Outline: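 Cells of a genetically altered yeast strain, deficient in DNA damage repair, were treated with compound. Their growth was then compared with that of vehicle-treated cultures to give inhibition.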
# [16] = NCI Yeast Anticancer Drug Screen. Data for the rad18 strain (AID 177); conditions: S. cerevisiae rad18 mutant growth inhibition, hits give high values
# Outline: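 Compounds are applied to a repair-deficient yeast strain, and growth is compared with that of vehicle-treated cultures to give percent inhibition.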
# [17] = at 5.0 µM (retest, dose inferred, filed as 0.5)
# [18] = at 50.0 µM (retest, dose inferred, filed as 5.0)
structure (smiles),measurement,setting,value
Nc1nc(N)c2cc(Sc3ccc4ccccc4c3)ccc2n1,growth inhibition,[1]; at 1.2 µM,28%
same,growth inhibition,[1]; at 3.7 µM,69%
same,growth inhibition,[1]; at 11.0 µM,92% (active)
same,growth inhibition,[1]; at 33.0 µM,96% (active)
same,growth inhibition,[1]; at 100.0 µM,92% (active)
same,growth inhibition,[2]; at 1.2 µM,1%
same,growth inhibition,[2]; at 3.7 µM,10%
same,growth inhibition,[2]; at 11.0 µM,44%
same,growth inhibition,[2]; at 33.0 µM,86% (active)
same,growth inhibition,[2]; at 100.0 µM,89% (active)
same,growth inhibition,[3]; at 1.2 µM,17%
same,growth inhibition,[3]; at 3.7 µM,31%
same,growth inhibition,[3]; at 11.0 µM,31%
same,growth inhibition,[3]; at 33.0 µM,65%
same,growth inhibition,[3]; at 100.0 µM,63%
same,growth inhibition,[4]; at 1.2 µM,-23%
same,growth inhibition,[4]; at 3.7 µM,12%
same,growth inhibition,[4]; at 11.0 µM,74% (active)
same,growth inhibition,[4]; at 33.0 µM,93% (active)
same,growth inhibition,[4]; at 100.0 µM,94% (active)
same,growth inhibition,[5]; at 1.2 µM,-8%
same,growth inhibition,[5]; at 3.7 µM,43%
same,growth inhibition,[5]; [17],55%
same,growth inhibition,[5]; at 11.0 µM,90% (active)
same,growth inhibition,[5]; at 33.0 µM,95% (active)
same,growth inhibition,[5]; [18],98% (active)
same,growth inhibition,[5]; at 50.0 µM,88.1% (active)
same,growth inhibition,[5]; at 100.0 µM,92% (active)
same,growth inhibition,[6]; at 1.2 µM,-13%
same,growth inhibition,[6]; at 3.7 µM,61%
same,growth inhibition,[6]; [17],79% (active)
same,growth inhibition,[6]; at 11.0 µM,94% (active)
same,growth inhibition,[6]; at 33.0 µM,95% (active)
same,growth inhibition,[6]; [18],99% (active)
same,growth inhibition,[6]; at 50.0 µM,91.3% (active)
same,growth inhibition,[6]; at 100.0 µM,95% (active)
same,growth inhibition,[7]; at 1.2 µM,-13%
same,growth inhibition,[7]; at 3.7 µM,-2%
same,growth inhibition,[7]; at 11.0 µM,69%
same,growth inhibition,[7]; at 33.0 µM,96% (active)
same,growth inhibition,[7]; at 100.0 µM,94% (active)
same,growth inhibition,[8]; [17],62%
same,growth inhibition,[8]; [18],97% (active)
same,growth inhibition,[8]; at 50.0 µM,89% (active)
same,growth inhibition,[9]; at 1.2 µM,2%
same,growth inhibition,[9]; at 3.7 µM,9%
same,growth inhibition,[9]; at 11.0 µM,50%
same,growth inhibition,[9]; at 33.0 µM,85% (active)
same,growth inhibition,[9]; at 100.0 µM,89% (active)
same,growth inhibition,[10]; [17],10%
same,growth inhibition,[10]; [18],85% (active)
same,growth inhibition,[10]; at 50.0 µM,86.7% (active)
same,growth inhibition,[11]; at 1.2 µM,-21%
same,growth inhibition,[11]; at 3.7 µM,-4%
same,growth inhibition,[11]; [17],30%
same,growth inhibition,[11]; at 11.0 µM,74% (active)
same,growth inhibition,[11]; at 33.0 µM,94% (active)
same,growth inhibition,[11]; [18],97% (active)
same,growth inhibition,[11]; at 50.0 µM,85.8% (active)
same,growth inhibition,[11]; at 100.0 µM,93% (active)
same,growth inhibition,[12]; at 1.2 µM,-18%
same,growth inhibition,[12]; at 3.7 µM,25%
same,growth inhibition,[12]; at 11.0 µM,69%
same,growth inhibition,[12]; at 33.0 µM,87% (active)
same,growth inhibition,[12]; at 100.0 µM,92% (active)
same,growth inhibition,[13]; at 1.2 µM,-11%
same,growth inhibition,[13]; at 3.7 µM,22%
same,growth inhibition,[13]; at 11.0 µM,79% (active)
same,growth inhibition,[13]; at 33.0 µM,95% (active)
same,growth inhibition,[13]; at 100.0 µM,93% (active)
same,growth inhibition,[14]; at 1.2 µM,3%
same,growth inhibition,[14]; at 3.7 µM,38%
same,growth inhibition,[14]; at 11.0 µM,80% (active)
same,growth inhibition,[14]; at 33.0 µM,94% (active)
same,growth inhibition,[14]; at 100.0 µM,91% (active)
same,growth inhibition,[15]; [17],60%
same,growth inhibition,[15]; [18],96% (active)
same,growth inhibition,[15]; at 50.0 µM,83.8% (active)
Cc1cc(N=C2C=CC(=[N+](C)C)C=C2)c(N)cc1N,growth inhibition,[1]; at 1.2 µM,-7%
same,growth inhibition,[1]; at 3.7 µM,-9%
same,growth inhibition,[1]; at 11.0 µM,15%
same,growth inhibition,[1]; at 33.0 µM,45%
same,growth inhibition,[1]; at 100.0 µM,72% (active)
same,growth inhibition,[2]; at 1.2 µM,12%
same,growth inhibition,[2]; at 3.7 µM,15%
same,growth inhibition,[2]; at 11.0 µM,23%
same,growth inhibition,[2]; at 33.0 µM,52%
same,growth inhibition,[2]; at 100.0 µM,75% (active)
same,growth inhibition,[3]; at 1.2 µM,-8%
same,growth inhibition,[3]; at 3.7 µM,-6%
same,growth inhibition,[3]; at 11.0 µM,-5%
same,growth inhibition,[3]; at 33.0 µM,9%
same,growth inhibition,[3]; at 100.0 µM,47%
same,growth inhibition,[4]; at 1.2 µM,4%
same,growth inhibition,[4]; at 3.7 µM,15%
same,growth inhibition,[4]; at 11.0 µM,28%
same,growth inhibition,[4]; at 33.0 µM,52%
same,growth inhibition,[4]; at 100.0 µM,75% (active)
same,growth inhibition,[5]; at 1.2 µM,-2%
same,growth inhibition,[5]; at 3.7 µM,1%
same,growth inhibition,[5]; [17],54%
same,growth inhibition,[5]; at 11.0 µM,15%
same,growth inhibition,[5]; at 33.0 µM,52%
same,growth inhibition,[5]; [18],61%
same,growth inhibition,[5]; at 50.0 µM,46.4%
same,growth inhibition,[5]; at 100.0 µM,71% (active)
same,growth inhibition,[6]; at 1.2 µM,-16%
same,growth inhibition,[6]; at 3.7 µM,-13%
same,growth inhibition,[6]; [17],50%
same,growth inhibition,[6]; at 11.0 µM,-3%
same,growth inhibition,[6]; at 33.0 µM,23%
same,growth inhibition,[6]; [18],70% (active)
same,growth inhibition,[6]; at 50.0 µM,45.3%
same,growth inhibition,[6]; at 100.0 µM,59%
same,growth inhibition,[7]; at 1.2 µM,-20%
same,growth inhibition,[7]; at 3.7 µM,-19%
same,growth inhibition,[7]; at 11.0 µM,8%
same,growth inhibition,[7]; at 33.0 µM,46%
same,growth inhibition,[7]; at 100.0 µM,70% (active)
same,growth inhibition,[8]; [17],-18%
same,growth inhibition,[8]; [18],65%
same,growth inhibition,[8]; at 50.0 µM,63.8%
same,growth inhibition,[9]; at 1.2 µM,35%
same,growth inhibition,[9]; at 3.7 µM,35%
same,growth inhibition,[9]; at 11.0 µM,32%
same,growth inhibition,[9]; at 33.0 µM,28%
same,growth inhibition,[9]; at 100.0 µM,67%
same,growth inhibition,[10]; [17],59%
same,growth inhibition,[10]; [18],57%
same,growth inhibition,[10]; at 50.0 µM,39.7%
same,growth inhibition,[11]; at 1.2 µM,4%
same,growth inhibition,[11]; at 3.7 µM,7%
same,growth inhibition,[11]; [17],31%
same,growth inhibition,[11]; at 11.0 µM,34%
same,growth inhibition,[11]; at 33.0 µM,54%
same,growth inhibition,[11]; [18],21%
same,growth inhibition,[11]; at 50.0 µM,62.6%
same,growth inhibition,[11]; at 100.0 µM,75% (active)
same,growth inhibition,[12]; at 1.2 µM,-9%
same,growth inhibition,[12]; at 3.7 µM,22%
same,growth inhibition,[12]; at 11.0 µM,-15%
same,growth inhibition,[12]; at 33.0 µM,22%
same,growth inhibition,[12]; at 100.0 µM,62%
same,growth inhibition,[13]; at 1.2 µM,1%
same,growth inhibition,[13]; at 3.7 µM,2%
same,growth inhibition,[13]; at 11.0 µM,-2%
same,growth inhibition,[13]; at 33.0 µM,31%
same,growth inhibition,[13]; at 100.0 µM,61%
same,growth inhibition,[15]; [17],28%
same,growth inhibition,[15]; [18],56%
same,growth inhibition,[15]; at 50.0 µM,53.5%
same,growth inhibition,[16]; at 1.2 µM,-2%
same,growth inhibition,[16]; at 3.7 µM,-4%
same,growth inhibition,[16]; at 11.0 µM,7%
same,growth inhibition,[16]; at 33.0 µM,21%
same,growth inhibition,[16]; at 100.0 µM,61%
